A short description of assay [1]: liver-stage malaria parasite load reduction – cell-based, known kinase inhibitor set, luminescence, hepatoma host viability (AID 624392).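 Also: infected cells incubated roughly two days before readout.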 Particulars: Plasmodium liver stage in hepatoma cells, luciferase luminescence, concentration not given here; liver cell % of control: measured here: host liver cell viability; parasite % of control: stronger effect = lower value.
Assay [2] can be described thus: altered dexamethasone sensitivity, NF-kB reporter, cell-based, luciferase, IL-1B stimulus (AID 624486).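 As to percent of negative control (+Dex): 100% = mean signal of vehicle control wells on the plate.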 Particulars: IL-1B + dexamethasone, luminescence; percent of negative control (+Dex): actives lie on both sides, concentration not given here; z-score: measured here: IL-1B alone, no Dex.
Assay [3] deals with Cellular tumor antigen p53 (Homo sapiens) (UniProt P04637). Briefly: GFP-p53 level modulators in HPV16+ cells – imaging, known kinase inhibitor set, EGFP/DsRed ratio (AID 1053116).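 Also: cells exposed to compounds for 24 h at 37 °C before reading.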 Particulars: GFP-p53 stability, stronger effect = higher value; EGFP object count: measured here: GFP-p53 positive objects count.
Sequence of Cellular tumor antigen p53 (Homo sapiens) (P04637 whole entry, looked up): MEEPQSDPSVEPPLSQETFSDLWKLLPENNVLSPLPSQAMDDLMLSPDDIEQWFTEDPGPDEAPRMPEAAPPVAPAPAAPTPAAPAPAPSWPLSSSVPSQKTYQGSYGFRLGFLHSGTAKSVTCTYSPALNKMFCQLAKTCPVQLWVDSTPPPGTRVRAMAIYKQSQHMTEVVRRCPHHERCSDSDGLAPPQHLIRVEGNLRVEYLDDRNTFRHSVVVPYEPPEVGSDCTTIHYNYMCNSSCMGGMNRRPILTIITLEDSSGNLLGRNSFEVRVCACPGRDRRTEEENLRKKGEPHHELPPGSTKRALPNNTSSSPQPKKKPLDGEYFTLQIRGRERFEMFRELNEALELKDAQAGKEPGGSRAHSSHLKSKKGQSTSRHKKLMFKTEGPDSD
Assay [4] in a line: inducers of IRF3 signaling, differentiated THP-1 – cell-based, PMA-stimulated THP-1, luminescence (AID 1053176). Particulars: PMA-differentiated THP-1, IRF3 reporter luminescence; stronger effect = higher value.

Active and inactive are the calls of the source. No rule for the calls is given here.

Experimental findings from PubChem BioAssay are described below.

With `CC(=O)NC(Cc1ccc(OP(=O)(O)O)cc1)C(=O)NC1CCC(=O)N2CCCC(C(=O)NCc3ccc(O)cc3)N2C1=O` (stereo not given), in assay [1], the liver cell % of control is 107% and the parasite % of control is 44.4% (inactive). Also, in assay [2], the percent of negative control (+Dex) was 94.5% (inactive) and the z-score worked out at 0.215. Also, in assay [3], the EGFP object count was 6 and the EGFP/DsRed ratio is 0.202 (inactive). In addition, in assay [4], the fraction signal is -0.007 (inactive).

For the molecule `N=C1N=C(N)C(=Cc2ccc3ncccc3c2)S1`, in assay [1], the liver cell % of control came to 121% and the parasite % of control is 61.8% (inactive). In assay [2], the percent of negative control (+Dex) was 98.5% (inactive) and the z-score was 1.46. In assay [3], the EGFP object count was determined as 3.5 and the EGFP/DsRed ratio was 0.171 (inactive). Moreover, in assay [4], the fraction signal is 0.006 (inactive).

As for `CCCn1cc(C2=C(c3cn(C)c4ccccc34)C(=O)NC2=O)c2ccccc21`, in assay [1], the liver cell % of control came to 101% and the parasite % of control was 78.5% (inactive). Besides, in assay [2], the percent of negative control (+Dex) was 102% (inactive) and the z-score is 0.09. Besides, in assay [3], the EGFP object count is 17.5 and the EGFP/DsRed ratio is 0.158 (inactive). In addition, the fraction signal in assay [4] was 0.0035 (inactive).

Take `Cn1c(=O)c(Sc2ccccc2F)cc2cnc(NC3CCOCC3)nc21`: in assay [1], the liver cell % of control worked out at 103% and the parasite % of control was 68.5% (inactive). Further, in assay [2], the percent of negative control (+Dex) was 107% (inactive) and the z-score was found to be 0.685. In assay [3], the EGFP object count is 2 and the EGFP/DsRed ratio is 0.0407 (inactive). Also, the fraction signal in assay [4] is -0.0075 (inactive).

`Cn1c(=O)c(Oc2ccc(F)cc2F)cc2cnc(NC3CCOC3)nc21` (stereo not given): in assay [1], the liver cell % of control was found to be 96.2% and the parasite % of control is 51.2% (inactive). In assay [2], the percent of negative control (+Dex) is 104% (inactive) and the z-score was determined as 0.575. In assay [3], the EGFP object count worked out at 4.5 and the EGFP/DsRed ratio was 0.257 (inactive). Moreover, in assay [4], the fraction signal was -0.001 (inactive).

For the molecule `CS(=O)(=O)N1CCC(n2c(=O)c(Oc3ccc(F)cc3F)cc3cnc(NC4CCOCC4)nc32)CC1`, in assay [1], the liver cell % of control came out at 112% and the parasite % of control was 64.5% (inactive). Also, in assay [2], the percent of negative control (+Dex) is 95% (inactive) and the z-score was -0.51. Besides, in assay [3], the EGFP object count is 2 and the EGFP/DsRed ratio was 0.107 (inactive). In addition, the fraction signal in assay [4] was 0.0035 (inactive).

Consider `Cn1cc(C2=C(c3cn(C)c4ccc(OCc5ccccc5)cc34)C(=O)NC2=O)c2ccccc21`, for which, in assay [1], the liver cell % of control worked out at 97.7% and the parasite % of control was 46.6% (inactive). In assay [2], the percent of negative control (+Dex) is 101% (inactive) and the z-score is -0.035. Further, in assay [3], the EGFP object count turned out to be 4.5 and the EGFP/DsRed ratio was 0.132 (inactive). Also, the fraction signal in assay [4] was -0.016 (inactive).

As to `CC(=O)Nc1ccc2c(c1)c(C1=C(c3cn(C)c4ccccc34)C(=O)NC1=O)cn2C`, in assay [1], the liver cell % of control came to 87.4% and the parasite % of control is 47.8% (inactive). In assay [2], the percent of negative control (+Dex) is 97.5% (inactive) and the z-score was -1.79. In assay [3], the EGFP object count was 35.5 and the EGFP/DsRed ratio is 0.557 (inactive). The fraction signal in assay [4] is -0.0135 (inactive).

For the molecule `Cn1c(=O)c(Oc2ccc(F)cc2F)cc2cnc(NC3CCS(=O)(=O)CC3)nc21`, in assay [1], the liver cell % of control was determined as 106% and the parasite % of control was 43.3% (inactive). Moreover, in assay [2], the percent of negative control (+Dex) is 97.5% (inactive) and the z-score worked out at 0.51. Besides, in assay [3], the EGFP object count is 5 and the EGFP/DsRed ratio was 0.324 (inactive). The fraction signal in assay [4] is 0.001 (inactive).

`Cc1[nH]nc2c1N=C(c1ccccc1F)c1cc(C(N)=O)ccc1N2`: in assay [1], the liver cell % of control was found to be 91.5% and the parasite % of control is 76.9% (inactive). Moreover, in assay [2], the percent of negative control (+Dex) was 110% (inactive) and the z-score is 0.59. Besides, in assay [3], the EGFP object count was 54.5 and the EGFP/DsRed ratio is 0.555 (active). The fraction signal in assay [4] is -0.005 (inactive).
